TcdB inh: TcdB glycohydrolase inhibitors, primary screen, biochemical, single point, plate reader. Toxin B (Clostridioides difficile), P18177. TcdB glycohydrolase enzymatic assay. inhibition, % at 9.99 µM. hit rate 0.24% among 350,000; in the data active = inhibition above about 10%
Mtb bLac sens: beta-lactam sensitization of Mtb H37Rv, H37Rv; M. tuberculosis H37Rv growth with meropenem, percent inhibition; inhibition, % at 25 µM; hit rate 0.27% among 330,000; AID 434955, 2010; call rule not given here;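 note: growth measured after seven days incubation then overnight dye step; 0% = bacteria only wells and 100% = bacteria with antibiotic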
UGM FP inh: M. tuberculosis UGM enzyme inhibitors, primary screen, biochemical, fluorescence polarization, single point; UDP-galactopyranose mutase (Mycobacterium tuberculosis (strain ATCC 25618 / H37Rv)), …; inhibition, % at 10 µM; purified UGM, fluorescence polarization probe displacement; hit rate 0.06% among 320,000; AID 504406, 2011; in the data active = inhibition above about 10%, passing the limit was not always enough
Rv3671c protease: Rv3671c serine protease inhibitors, primary screen, biochemical, fluorescence polarization, M. tuberculosis H37Rv. P9WHR9. inhibition, % at 5.96 µM. hit rate 0.048% among 320,000; in the data active = inhibition above about 38%;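 note: extracellular domain of Rv3671c used as enzyme; 0% = enzyme with DMSO and 100% = no enzyme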
Target sequence (P9WHR9 whole entry, looked up, the tested form may be a part): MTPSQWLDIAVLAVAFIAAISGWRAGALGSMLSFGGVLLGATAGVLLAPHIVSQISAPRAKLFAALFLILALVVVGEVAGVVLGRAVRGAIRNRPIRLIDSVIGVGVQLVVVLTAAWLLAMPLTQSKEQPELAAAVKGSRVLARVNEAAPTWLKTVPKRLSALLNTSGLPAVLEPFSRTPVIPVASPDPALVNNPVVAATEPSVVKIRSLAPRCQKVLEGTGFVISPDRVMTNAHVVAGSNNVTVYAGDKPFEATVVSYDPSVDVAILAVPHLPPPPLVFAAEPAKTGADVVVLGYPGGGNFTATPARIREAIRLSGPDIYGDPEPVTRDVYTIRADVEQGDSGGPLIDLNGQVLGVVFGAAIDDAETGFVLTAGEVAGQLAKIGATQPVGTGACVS
RecA intein inh: Mtb RecA intein splicing inhibitors, primary screen, biochemical, fluorescence, HTS; AID 2221, 2009; cell-free RecA intein splicing; Protein RecA (Mycobacterium tuberculosis (strain ATCC 25618 / H37Rv)), P9WHJ3; hit rate 0.75% among 290,000; inhibition, % (no concentration beside the values); in the data active = inhibition above about 30%;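 note: 0% = vehicle wells and 100% = reference inhibitor control wells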
MazEF act: activators of E. coli MazEF toxin-antitoxin RNase, primary screen, biochemical, fluorescence, uHTS; FAM/BHQ RNA-DNA oligo cleavage fluorescence, 5 h; activation, % at 20 µM; hit rate 0.32% among 350,000; AID 504720, 2011; in the data active = activation above about 50%
Target sequence (P0AE70 whole entry, looked up): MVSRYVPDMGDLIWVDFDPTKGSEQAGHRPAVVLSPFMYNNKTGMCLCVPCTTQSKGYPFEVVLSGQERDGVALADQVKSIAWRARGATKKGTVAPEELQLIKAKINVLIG
An asterisk follows results filed as active; ? = inconclusive; · = no result shown; + = active, no number. A selection: hits, their analogues and other compounds. The true share with any hit is near 0.97%.

SMILES	TcdB inh	Mtb bLac sens	UGM FP inh	Rv3671c protease	RecA intein inh	MazEF act
O=C1C(=Cc2cccn2-c2ccccc2)C(=O)c2ccccc21	·	-3.6	1.1	0.8	-2.9	241.8*
CCCC(=O)Nc1ccc(Cc2ccc(NC(=O)CCC)c(C(=O)O)c2)cc1C(=O)O	1.5	-3.4	11.3*	-5.3	-4.7	0.3
COC(=O)CCCC1=CC2=C(c3ccccc3)C(=O)C(C)(OC(=O)C3CCCC3)C(=O)C2=CN1CCc1c[nH]c2ccccc12 (configuration not stated)	0.1	23.6	-0.2	-0.9	1.6	53.8*
O=C(NC1CC1)C1=C[C@H](c2ccc(C(F)(F)F)cc2)C[C@H](OCc2ccc(CO)cc2)O1	1.3	-0.4	-2.4	-0.8	4.6	199.4*
O=C(NC[C@H]1CC[C@H]2[C@H](CN2Cc2cccc(Cl)c2)O1)C1CCC1	-0.3	·	·	·	·	·
CCCCCc1cc(=O)oc2c(C(CCN3CCCC(C)C3)c3ccc(N(C)C)cc3)c(OC)cc(OC)c12 (configuration not stated)	·	100.4	2.2	-5.2	30.9*	-6.6
CCOC(=O)c1nnc(-c2cccs2)nc1Oc1ccc(Cl)cc1	·	79.7	0.8	-1.9	38.2*	2.0
COCCCn1c(=O)/c(=C\c2ccccc2OC(F)F)s/c1=C(/C#N)C(=O)NCCOC	0.9	20.2	2.6	-8.2	-63.7	82.6*
CNC[C@@H]1Oc2ccc(NC(=O)NC(C)C)cc2C(=O)N([C@H](C)CO)C[C@@H]1C	-1.1	·	·	·	·	·
CO[C@H]1CN(C)C(=O)c2ccc(NS(=O)(=O)c3cccc(F)c3)cc2OC[C@H](C)N(Cc2cc(F)ccc2F)C[C@@H]1C	1.4	·	·	·	·	·
CCCc1[nH]nc2c1C(Cc1ccccc1)C(C#N)=C(N)O2 (configuration not stated)	·	-4.2	-2.2	7.1	28.2	6.3
Cc1cc(C(=O)c2ccc(Cl)cc2)c(NC(=O)CCl)s1	·	96.5	-2.8	-13.7	33.5*	4.7
COc1cccc(-c2cc(C(=O)Nc3cc(C)n(Cc4ccc(Cl)cc4)n3)no2)c1	0.0	-6.0	-1.6	-22.2	-0.4	50.7*
COc1ccc(S(=O)(=O)N(C)C[C@H]2OCCCC[C@@H](C)Oc3ccc(NS(=O)(=O)c4ccc(F)cc4)cc3C(=O)N([C@H](C)CO)C[C@H]2C)cc1	0.0	·	·	·	·	·
O=C(C[C@H]1C=C[C@@H](NC(=O)C2CCC2)[C@@H](CO)O1)NCc1ccncc1	-0.6	·	·	·	·	·
Cn1cccc1C(=O)NC(=O)COC(=O)c1ccc(S(C)(=O)=O)c([N+](=O)[O-])c1	·	5.5	-2.0	-21.5	·	12.3
COc1ccccc1N=c1oc2c(OC)cccc2cc1C(=O)NCc1ccco1	·	7.4	1.4	-7.8	3.2	68.8*
CN1C(=O)c2cc(NS(C)(=O)=O)ccc2OC[C@H]2O[C@H](CC(=O)NC3CCCCC3)CC[C@@H]21	1.0	·	·	·	·	·
CCCCCn1c(=O)c(C(=O)Nc2ccccc2S(N)(=O)=O)c(O)c2ccccc21	-0.6	3.1	64.6*	-4.8	-3.3	-4.9
COc1ccccc1NC1=C(Cl)C(=O)OC1OC(=O)c1ccco1 (configuration not stated)	0.6	-7.4	6.4	-11.3	40.8*	-2.1
COC(=O)[C@@]1(Cc2ccc(F)cc2)[C@H]2c3cc(C(=O)N(C)C)n(CCF)c3C[C@H]2CN1C(=O)c1ccccc1	1.0	·	·	·	·	·
CC(C)CCn1c(N)c(C(=O)NCc2cccs2)c2nc3ccccc3nc21	0.1	2.7	-1.8	-2.5	88.1*	-4.5
CCCC1CCC(=NNS(=O)(=O)c2ccc(C)c([N+](=O)[O-])c2)CC1 (configuration not stated)	-0.3	-2.1	3.6	1.9	1.7	47.3
C[C@@H]1CN([C@H](C)CO)C(=O)c2cc(NC(=O)c3ccncc3)ccc2O[C@@H](C)CCCCO[C@@H]1CN(C)CC1CCCCC1	0.0	·	·	·	·	·
CCCNC(=O)N(C)C[C@H]1Oc2cc(-c3ccc(C)cc3)ccc2S(=O)(=O)N([C@H](C)CO)C[C@@H]1C	0.0	·	·	·	·	·
SMILES	TcdB inh	Mtb bLac sens	UGM FP inh	Rv3671c protease	RecA intein inh	MazEF act
CN1c2ccccc2C(C)(C)C12C=Cc1cc(O)ccc1O2 (configuration not stated)	1.0	1.6	0.5	-110.6	5.9	17.7
CCC(=O)N1CC[C@@H]2[C@H]1c1cc(-c3ccccc3)ccc1N(C)[C@H]2CO	11.5*	·	·	·	·	·
COc1ccccc1C(=O)Nc1sc2c(c1C#N)CCC2	·	2.0	2.0	-3.1	-0.9	79.6*
O=C1CS/C(=C\[N+](=O)[O-])N1c1ccc(OC(F)(F)F)cc1	·	-16.7	2.1	0.1	35.7*	3.3
Cc1nc(-n2[nH]c3c(c2=O)CCCC3)[nH]c(=O)c1Cc1ccccc1	·	94.5	-0.2	-5.6	-0.6	62.8*
O=C1NC(=S)NC1=Cc1ccc(O)cc1	16.4*	·	·	·	·	-35.6
CN1c2ccccc2C(C)(C)C12C=Nc1c(cc(N3CCOCC3)c3ccccc13)O2 (configuration not stated)	·	·	·	·	45.7*	-2.7
CC(=O)Nc1ccc(/C=N\NC(=O)CNS(=O)(=O)c2ccc([N+](=O)[O-])cc2)cc1	1.4	-5.0	-1.8	-1.7	-2.5	0.3
C[C@@H]1CN([C@@H](C)CO)C(=O)c2cc(NC(=O)Nc3ccc(F)cc3)ccc2O[C@@H](C)CCCCO[C@H]1CN(C)Cc1ccc(C(=O)O)cc1	-4.1	·	·	·	·	·
Cc1cc(C=C2C(=O)c3ccccc3C2=O)c(C)n1-c1ccccc1	·	57.6	2.2	-2.0	·	156.1*
NC(=O)NNC1=Nc2cccc3cccc1c23	0.4	1.8	0.6	-3.0	·	-4.0
COc1ccc(NC(=O)COc2ccccc2C)cc1S(=O)(=O)N1CCCCC1	0.0	-2.6	3.0	-1.6	4.9	3.8
CC(C)N1CC2=C(OC(N)=C(C#N)C2c2cccnc2)/C(=C/c2cccnc2)C1 (configuration not stated)	·	?	0.1	2.1	-3.0	64.1*
Cc1[nH]n(-c2ccccc2)c(=O)c1C(c1ccccc1[N+](=O)[O-])C(C#N)C#N (configuration not stated)	-9.4	-4.7	0.7	-28.4	64.1*	2.7
COCCCNC1=C(Cl)C(=O)c2ccccc2C1=O	0.7	4.0	-1.7	-1.1	18.6	0.7
O=C(c1ccc2c(c1)OCO2)N1CC(=O)N2[C@H](CO)[C@H](c3ccc(C#CCC4CCCC4)cc3)[C@@H]2C1	0.9	·	·	·	·	·
C[C@@H]1CN([C@@H](C)CO)C(=O)c2cc(NC(=O)Nc3ccccc3)ccc2O[C@H]1CN(C)Cc1ccccc1	0.1	·	·	·	·	·
Cc1ccc(C)c(-n2nnnc2Sc2nnnn2-c2ccccc2)c1	·	29.2	-3.6	2.7	71.0*	-3.6
CCC(=O)Nc1ccc2c(c1)C(=O)N(C)C[C@H](OC)[C@@H](C)CN(Cc1cccc(F)c1)[C@H](C)CO2	-0.1	·	·	·	·	·
N#C[C@H]1[C@@H](c2ccccc2)[C@@H](CO)N1C(=O)c1cc(Cl)cc(Cl)c1	0.4	·	·	·	·	·
Cc1ccccc1NC1=C(Cl)C(=O)OC1OC(=O)c1ccco1 (configuration not stated)	1.3	0.5	-1.6	2.5	43.4*	-7.1
O=C(NC(=S)NNC(=O)c1cc2ccccc2cc1O)c1ccco1	1.3	40.1	2.0	22.5	11.3	-3.0
Nc1nc2nc(-c3ccc(OCc4ccccc4)cc3)cc(C(F)(F)F)n2n1	·	0.6	-3.8	0.8	-12.0	58.0*
C[C@@H]1CN([C@H](C)CO)C(=O)c2cc(NS(=O)(=O)c3ccc(F)cc3)ccc2O[C@@H]1CN(C)C(=O)NC1CCCCC1	0.9	·	·	·	·	·
COc1ccc(NC(c2ccccc2)c2ccncc2)cc1 (configuration not stated)	15.8*	86.0	-0.5	0.4	-0.4	-2.8
N#CC(c1ccccc1)C1CCN(Cc2ccccc2)CC1 (configuration not stated)	·	0.4	1.0	2.2	3.4	5.6
O=C(O)c1cccc(N/N=C(\N=Nc2ccccc2)c2ccccc2)c1	1.0	87.6	-0.4	18.8	40.7*	-4.1

From PubChem
